Source: PubChem
The full list was thinned out, with hits kept by preference.
TDP1 cell CPT – growth inhibition of DT40 Tdp1-/-;hTDP1 cells with camptothecin (screen for TDP1 inhibitors) | chicken DT40 Tdp1-/-;hTDP1 cells + 20 nM CPT, ATP luminescence, 48 h | Potency, µM (top dose mostly 46.2 µM), for inactives: top-dose activity change, negative = growth inhibition, usual class: inhibitors | 420,000 compounds, 12% hits; also: potency is read from the fitted curve at half-maximal effect; nearly all actives have a fitted effect of over 55% in size
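Chicken DT40 Tdp1-/- cells complemented with human TDP1, 400 cells/well, exposed to compounds plus 20 nM camptothecin for at least 48 h at 37 C; viability read as ATP content by CellTiter-Glo luminescence.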
HT1080 IDH1KD tx – kills HT-1080 cells with IDH1 knockdown; Potency, µM (series often up to 46.1 µM), for inactives: at the top dose activity, negative = toxicity, usual class: cytotoxic; HT-1080 IDH1 knockdown viability, ATP luminescence, 48 h; 360,000 compounds, 2% hits;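 also: potency is read from the fitted curve at half-maximal effect; 0% = DMSO wells and -100% = cell-free medium wells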
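Cytotoxicity counter-line: IDH1KD HT-1080, 48 h, CellTiter-Glo. Curves classed by r2, magnitude and activity.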
IL-1B inflam inh – blocks inflammasome-driven IL-1 beta release; THP-1 LPS/ATP IL-1B secretion, AlphaLISA, 16 h; active compounds read low; activity change, % at 57.5 µM; 360,000 compounds, 4.7% hits; AID 743279; in the data active = activity change below about -50%; inconclusive = mostly about -30% to -49%
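THP-1 cells pretreated 1 hr with compounds (up to 57.5 uM final), then stimulated with LPS (250 ng/mL final) plus ATP (1.25 mM final); secreted IL-1B measured by AlphaLISA after 16 hr, decreased signal indicating inhibition.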
ALOX12 inh – inhibitors of human 12S-lipoxygenase ALOX12; P18054; purified 12hLO, xylenol orange hydroperoxide absorbance; Potency, µM (doses to about 108 µM), for the others: at the top dose activity change, negative = inhibition, most hits filed as inhibitors; 580,000 compounds, 1.1% hits; AID 1671190; also: potency is read from the fitted curve at half-maximal effect
Target sequence (P18054 whole entry, looked up): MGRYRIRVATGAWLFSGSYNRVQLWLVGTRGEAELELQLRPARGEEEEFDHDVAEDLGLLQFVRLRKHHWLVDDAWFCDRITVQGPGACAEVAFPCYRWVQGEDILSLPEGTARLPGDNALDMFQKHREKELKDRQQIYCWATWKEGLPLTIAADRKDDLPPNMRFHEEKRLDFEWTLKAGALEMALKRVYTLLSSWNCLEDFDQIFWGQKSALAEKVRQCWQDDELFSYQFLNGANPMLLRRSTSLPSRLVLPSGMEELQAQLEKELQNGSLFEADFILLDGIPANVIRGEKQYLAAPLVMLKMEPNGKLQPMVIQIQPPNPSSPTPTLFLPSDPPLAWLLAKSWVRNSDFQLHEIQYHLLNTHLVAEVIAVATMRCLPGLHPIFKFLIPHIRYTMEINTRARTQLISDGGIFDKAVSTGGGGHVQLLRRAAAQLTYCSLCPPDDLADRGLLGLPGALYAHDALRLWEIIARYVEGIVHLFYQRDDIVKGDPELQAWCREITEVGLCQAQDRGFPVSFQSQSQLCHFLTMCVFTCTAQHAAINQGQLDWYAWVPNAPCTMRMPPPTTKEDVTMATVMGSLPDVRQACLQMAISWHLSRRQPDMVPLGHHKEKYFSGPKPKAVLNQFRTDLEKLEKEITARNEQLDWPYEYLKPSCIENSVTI
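Purified human 12hLO (150 nM final) in 25 mM Hepes, 0.01% Triton X-100, pH 7.0 was preincubated 15 min at room temperature with compound. Then 40 uM arachidonic acid was added, 30 min. Hydroperoxide was read by Fe-XO absorbance ratio 573/405 nm.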
TDP1 cell noCPT – qHTS for Inhibitors of human tyrosyl-DNA phosphodiesterase 1 (TDP1): qHTS in cells in absence of CPT; 420,000 compounds, 15% hits; Potency, µM (series often up to 46.2 µM), without a hit: at the highest dose activity change, negative = growth inhibition, actives largely listed as inhibitors; DT40 Tdp1-/- hTDP1 cells, no CPT, ATP luminescence, 48 h; also: potency is read from the fitted curve at half-maximal effect; nearly all actives have a fitted effect of over 55% in size
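Growth kinetics read by CellTiter-Glo luminescence after ≥48 hr at 37 °C. Cells: DT40 Tdp1-/- stably carrying human TDP1, 400 per well, compound exposure in the absence of CPT (DMSO vehicle).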
HT1080NT lethal – kills 2HG-producing HT-1080-NT fibrosarcoma cells; HT-1080-NT fibrosarcoma viability, CellTiter-Glo ATP luminescence, 48 h; Potency, µM (titrated, usually from 46.1 µM), for inactives: at the highest dose activity, negative = less viability, most hits filed as cytotoxic; 360,000 compounds, 1.6% hits;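 also: NT is the 2HG producing partner of a matched IDH1 knockdown line; potency is read from the fitted curve at half-maximal effect; 0% = DMSO-treated cells and -100% = media-only wells without cells; nearly all actives have a fitted effect of over 55% in size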
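HT-1080-NT; 750 cells/well; 5% FBS RPMI; 48 h compound, 37 degrees C; CellTiter-Glo luminescence; curve fitting and curve-class assignment.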
An asterisk follows results filed as active; ? = inconclusive; / = no result shown; [ ] = another dose, or the depositor's remark. Unless noted, calls follow the shape of the dose curve; as a rule, active = well fitted curve in the direction sought with a large enough effect; inconclusive = small, poorly fitted or top-dose-only effect, or another doubt; inactive = no such curve, though single readings can be large; an effect the other way counts as inactive or inconclusive. Unless noted, % is scaled to controls: 0 for no effect and ±100 for the full control effect.

SMILES	TDP1 cell CPT	HT1080 IDH1KD tx	IL-1B inflam inh	ALOX12 inh	TDP1 cell noCPT	HT1080NT lethal
CC(=O)c1ccc(N2CCC(Oc3ccc(C)cc3)(C(=O)O)CC2)nc1	/	/	/	34%	/	/
CCOC(=O)c1cnc(-n2nc(C)cc2C)nc1NNc1nc(-c2ccccc2)cc(-c2ccccc2)n1	3.7µM*	?	23	/	3.3µM*	?
CN(c1ccccc1)S(=O)(=O)c1ccc(Cl)c(C(=O)Nc2nn[nH]n2)c1	4%	8%	12	?	2%	-12%
C=C(C)Cn1c2ccc(NC(=O)NCC)cc2c(=O)n1C	6%	2%	29	-12%	-12%	15%
Cc1nn(C)c(C)c1NC(=O)COc1ccc(F)cc1Br	?	-11%	3	?	13µM*	13µM*
COc1ccc(S(=O)(=O)N2CCOCC2)cc1NC(=O)C1CC(=O)N(c2ccc3c(c2)OCCO3)C1 (stereo unspecified)	3%	9%	4	0%	-4%	4%
O=C1c2ccccc2[C@@H]2C[C@@H](O)[C@H](Nc3ccccc3-c3ccccc3)CCN12	?	-1%	-1	2%	18µM*	1%
COc1ccc(C#Cc2ccc3c(=O)c4ccccc4n(C)c3c2)cc1	?	3%	34	/	18µM*	1%
COCCN1C(=O)[C@@H]2C[C@@H](CN2C(=O)c2cnccn2)Oc2ccccc21	/	/	/	1%[176 µM]	/	/
C=CCc1ccccc1OCc1cccc(C(=O)O)c1	/	/	/	-22%	/	/
Cc1sc2ncn(CC(=O)N3CCN(c4ccccn4)CC3)c(=O)c2c1S(=O)(=O)N1CCCCC1	-1%	4%	-28	-3%	-27%	-1%
O=C(COC(=O)/C=C/c1ccc(F)cc1)NCc1ccc2c(c1)OCO2	-6%	11%	4	1%	-3%	10%
COC(=O)C1C(=O)c2c([nH]c(C(=O)OC3CCCCC3)c2C)CC1C (stereo unspecified)	?	6%	?	469%	?	-5%
Cc1cccc(COCC(Cc2ccccc2)N2CCN(C(=O)c3cccc(Cl)c3)CCC2=O)c1 (stereo unspecified)	26µM*	-20%	-61*	?	18µM*	-13%
CCN(CC)CCCNc1nc2ccccc2c2nc(-c3ccncc3)nn12	?	16µM*	-102*	-5%	21µM*	?
CCc1ccccc1-n1nc(-c2c(C)nc3scc(CC(=O)NCCC(C)C)n3c2=O)cc1C	/	/	/	-3%	/	/
O=S1(=O)CC(N2CCCC2)CN1Cc1cn(Cc2ccccc2)nn1 (stereo unspecified)	1%	15%	13	0%	-26%	26%
O=C1C=C(c2ccc3ncccc3c2)C[C@@H](c2ccc3c(c2)OCO3)C1	2.1µM*	8.2µM*	9	-17%	2.6µM*	10µM*
COc1c2ccoc2cc2oc(=O)ccc12	-2%	-1%	-9	-1%	-14%	-9%
CC(=O)c1ccccc1-c1ccc2c(c1)CC(CNC(=O)c1ccnc(Cl)c1)O2 (stereo unspecified)	23µM*	/	/	-5%	21µM*	/
CCCC(=O)O[C@@H]1C[C@@H](C)N(C(=O)c2ccccc2)c2ccc(C)cc21	21µM*	-15%	-3	-5%	21µM*	-10%
CN(C)C(=O)c1cccnc1OC1CCN(S(=O)(=O)Cc2ccccc2Cl)C1 (stereo unspecified)	/	/	/	16%	/	/
NC(=O)c1ccccc1NC(=O)CSc1nc2c(c(=O)[nH]1)CCCC2	?	16µM*	20	12%	?	12µM*
COc1cccc2c(N/N=C/c3ccc(O)c(O)c3)cc(C)nc12	18%	5%	23	20µM*	-18%	1%
COC(c1ccccc1)c1c(-c2ccccc2)nn(C)c1Cl (stereo unspecified)	1.5µM*	-10%	25	0%	?	-3%
SMILES	TDP1 cell CPT	HT1080 IDH1KD tx	IL-1B inflam inh	ALOX12 inh	TDP1 cell noCPT	HT1080NT lethal
COC(=O)c1ccc(/C=C/C(=O)c2ccc(OC)cc2)cc1	?	?	?	12%	16µM*	6%
CC(C)(CO)CNC(=O)c1cnc2c(c1)N([S+](=O)([O-])c1cccnc1)CCC2	/	/	/	41%[176 µM]	/	/
CC(C)(C)C(=O)c1sc(Nc2ccccc2)nc1N	?	?	-71*	?	?	-8%
CCc1ccc(-c2nc3cc(NC(=O)c4ccc(C)c(C)c4)ccc3o2)cc1	?	/	/	-6%	?	/
Cc1[nH]c2ccccc2c1SCc1nnc(SCc2ccc(Cl)cc2)n1C	?	?	/	0%	?	?
CCOC(=O)C1CCCN(C(=O)c2cc(-c3ccc(OC)cc3)n[nH]2)C1 (stereo unspecified)	/	/	/	3%	/	/
CCOC(=O)C1CCN(Cc2cc(C(C)(C)C)c(O)c(C(C)(C)C)c2)CC1	?	1%	?	0%	18µM*	7%
O=C(N[C@H]1CCC(=O)N(CCSc2ccc(Br)cc2)CC1)OCc1ccccc1	15µM*	?	-22	?	16µM*	?
CCc1ccc(-c2nc(CN3CCC(C(=O)N4CCN(c5ccccn5)CC4)CC3)c(C)o2)cc1	23µM*	?	-53*	-59%	18µM*	-26%
CC(C)(C)c1ccc(NC(=O)c2ccsc2)cc1	?	?	?	305%	23µM*	-26%
Cn1cnc(S(=O)(=O)N2CCCC(C(=O)NCc3ccc(F)cc3)CCNC(=O)CC2)c1 (stereo unspecified)	/	/	/	33%	/	/
COc1ccc(CC(=O)N2CC[C@H]3COC(=O)N3c3cc(F)ccc3C2)cc1	/	/	/	23%[176 µM]	/	/
CCO[C@H]1OC(C(=O)Nc2ccccc2)=C[C@@H](c2ccc(C(F)(F)F)cc2)[C@@H]1CCCO	15µM*	?	-55*	-5%	15µM*	?
